Laboratory results reported in PubChem BioAssay.
For some assays here: Measured potencies and affinities stand elsewhere. The source made the active and inactive calls. Unless noted, cut-off not given; nearly all actives show IC50 up to about 0.91 µM.

molecular target: Protein kinase 7 (PK7), Plasmodium falciparum 3D7 (PF3D7_0213400) (UniProt Q7YTF7); assay: inhibition of Plasmodium PK7 catalytic activity – biochemical, TCAMS antimalarial set, Kinase-Glo luminescence (AID 1159587; call rule not given here); conditions: recombinant PfPK7, Kinase-Glo ATP depletion luminescence
Sequence (Q7YTF7 1-343): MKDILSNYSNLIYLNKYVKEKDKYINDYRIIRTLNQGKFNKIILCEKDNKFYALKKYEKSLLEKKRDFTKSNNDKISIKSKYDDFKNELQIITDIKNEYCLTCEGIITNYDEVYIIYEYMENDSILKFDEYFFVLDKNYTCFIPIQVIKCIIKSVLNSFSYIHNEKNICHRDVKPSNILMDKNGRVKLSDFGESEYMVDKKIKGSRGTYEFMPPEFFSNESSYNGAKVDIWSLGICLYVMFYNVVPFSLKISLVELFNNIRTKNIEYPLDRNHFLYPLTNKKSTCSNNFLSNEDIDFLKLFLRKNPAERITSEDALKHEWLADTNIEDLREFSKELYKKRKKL

outcome, inactive:
COc1cc2c(cc1C(F)(F)F)N(C(=O)Nc1cc(F)c(F)c(-c3cccnc3)c1)CC2
CCCn1cc2c(ccc3nc(N)nc(N)c32)n1
Oc1ccc2[nH]c(-c3cccs3)nc2c1CN1CCC(N2CCCC2)CC1
CN1Cc2cc(NC(=O)/C=C/c3ccccc3Cl)ccc2C(C)(C)C1
CN(C)CCOc1ccc2[nH]c(-c3cccc(OCc4ccccc4)c3)nc2c1C#N
O=C(NC1CCN(Cc2ccccc2O)C1)c1cccc(C(F)(F)F)c1 (stereo not given)
Cc1cc(NN=Cc2ccc(Cl)cc2)c2ccc(F)cc2n1
O=C(CCCC(=O)Nc1ccc(C2=NCCN2)cc1)Nc1ccc(C2=NCCN2)cc1
O=C(NC1CCCCN(Cc2ccc3c(c2)OCCO3)C1)c1cc(-c2ccccc2F)cs1 (stereo not given)
CC(=O)N1CCC(C(=O)Nc2ccc(-c3cccc(-c4nc5ccc(C(F)(F)F)cc5[nH]4)c3)cc2)CC1
O=[N+]([O-])c1ccccc1C=NNc1c2c(nc3ccccc13)CCCC2
CCNc1cc(C(=O)N[C@@H](Cc2ccccc2)[C@H](O)CNCc2cccc(-n3ccnc3)c2)cc(N2CCCC2=O)c1
Cc1cccc2[nH]c(-c3ccc(-c4ccc(CN5CCC(C(N)=O)CC5)cc4)s3)nc12
Cc1cccc2[nH]c(-c3ccc(-c4cccc(C(=O)N5CCCCC5C(C)O)c4)s3)nc12 (stereo not given)
COc1ccc2ncc(F)c([C@H](O)CN3CCC(NCc4cc5c(cn4)OCCO5)CC3)c2c1
C[C@@H]1CN(c2cnn(C/C=C/c3ccc(NC(=O)c4ccc5nonc5c4)cc3)c(=O)c2Cl)C[C@H](C)N1
Cc1cccc2[nH]c(-c3ccc(-c4cccc(CNCc5cccc(N)c5)c4)cc3)nc12
CN(C)CC(=O)Nc1ccc(Nc2nccc(NCC(O)c3ccccc3)n2)cc1 (stereo not given)
S=C(NN=Cc1ccccn1)Nc1ccc(Cl)c(Cl)c1
O=C(n1c(-c2cc3ccccc3n2C(=O)C(F)(F)F)cc2ccccc21)C(F)(F)F
N#Cc1ccc(NC(=O)Nc2ccc3c(c2)CCN(C2CCC2)CC3)cc1
c1csc(-c2ccc3c(c2)CC(NCc2c[nH]c4cnccc24)C3)c1 (stereo not given)
CCOc1ccc(-c2nonc2NC(=O)c2ccc(OC(C)C)cc2)cc1OCC
O=C(Nc1ccc(Cl)cc1)Nc1ccc2nonc2c1
CC(=O)c1ccc(NC(=O)C2c3ccccc3C(=O)N(CC(C)C)C2c2cccs2)cc1 (stereo not given)
CC(C)(C)c1ccc(CN2CCC(CNC(=O)c3cc(-c4cccc(F)c4)cs3)C2)cc1 (stereo not given)
CCCNC(=O)C1CCN(C(c2ccccc2)c2ccc(Cl)c(Cl)c2)CC1 (stereo not given)
Cc1cccc2[nH]c(-c3ccc(-c4ccc(CNCC5CCCO5)cc4)s3)nc12 (stereo not given)
CN1CCN(c2cccc(-c3nnc(-c4ccc(OCC(=O)NCc5ccc(C(F)(F)F)cc5)c([N+](=O)[O-])c4)o3)c2)CC1
COc1ccc(NC(=O)[C@H](CC(C)C)Nc2ccnc(Nc3ccccc3)n2)cc1
CCCCN(C)CC#Cc1ccc(-c2ccc3[nH]c(C)c(Br)c(=O)c3c2)cn1
Clc1ccc(-n2cnc3c(Nc4ccc(Oc5ccccc5)cc4)ncnc32)cc1Cl
CCCCNc1nc(NCCCC)c2c(C)c(Cc3ccccc3)c(NCCCC)nc2n1
O=c1cc(NCCCNCc2cc(C(F)(F)F)ccc2F)[nH]c2ccccc12
COc1ccc(NC(=O)[C@H](Cc2ccccc2)Nc2cc(C)nc(NCCc3ccc(F)cc3)n2)cc1
O=C(NCCN1CCCC1)c1ccc(-c2ccc(-c3nc4ccc(C(F)(F)F)cc4[nH]3)s2)cc1
COc1ccc2sc(CNCCCNc3cc(=O)c4ccccc4[nH]3)c(Cl)c2c1
CCc1cn2c3c(cc(C(=O)N[C@@H](Cc4ccccc4)[C@H](O)CNCc4ccccc4)cc13)N(C)S(=O)(=O)CC2
CS(=O)(=O)N(c1ccc(F)cc1)c1cc(C(=O)N[C@@H](Cc2ccccc2)[C@H](O)CNCc2cccc(C(F)(F)F)c2)cc(N2CCCC2=O)c1
CC(C)(CNCc1ccc(C(F)(F)F)cc1)c1nc(-c2ccc(Cl)c(O)c2)c(-c2ccncc2)[nH]1

molecular target: Calcium-dependent protein kinase 4 (Plasmodium falciparum (isolate 3D7)) (UniProt Q8IBS5); assay: PfCDPK4 kinase inhibitors, biochemical, TCAMS library (AID 1159588); conditions: recombinant PfCDPK4, Kinase-Glo ATP depletion luminescence
Sequence (Q8IBS5 whole entry, looked up): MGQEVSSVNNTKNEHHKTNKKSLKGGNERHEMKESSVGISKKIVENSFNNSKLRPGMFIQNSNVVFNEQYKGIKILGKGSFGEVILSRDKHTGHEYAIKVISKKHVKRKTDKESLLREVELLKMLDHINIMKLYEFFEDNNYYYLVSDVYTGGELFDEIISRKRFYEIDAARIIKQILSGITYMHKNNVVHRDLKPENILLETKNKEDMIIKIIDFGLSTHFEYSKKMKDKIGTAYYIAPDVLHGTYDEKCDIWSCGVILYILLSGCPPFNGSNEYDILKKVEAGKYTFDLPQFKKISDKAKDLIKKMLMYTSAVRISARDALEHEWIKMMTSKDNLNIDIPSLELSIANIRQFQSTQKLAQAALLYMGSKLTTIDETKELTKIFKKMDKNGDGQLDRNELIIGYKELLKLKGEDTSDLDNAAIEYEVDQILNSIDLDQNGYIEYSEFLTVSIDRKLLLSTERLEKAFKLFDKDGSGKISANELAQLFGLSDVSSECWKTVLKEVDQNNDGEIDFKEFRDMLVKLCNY

outcome, inactive:
COc1cc2c(cc1C(F)(F)F)N(C(=O)Nc1cc(F)c(F)c(-c3cccnc3)c1)CC2
CCCn1cc2c(ccc3nc(N)nc(N)c32)n1
Oc1ccc2[nH]c(-c3cccs3)nc2c1CN1CCC(N2CCCC2)CC1
CN1Cc2cc(NC(=O)/C=C/c3ccccc3Cl)ccc2C(C)(C)C1
CN(C)CCOc1ccc2[nH]c(-c3cccc(OCc4ccccc4)c3)nc2c1C#N
O=C(NC1CCN(Cc2ccccc2O)C1)c1cccc(C(F)(F)F)c1 (stereo not given)
Cc1cc(NN=Cc2ccc(Cl)cc2)c2ccc(F)cc2n1
O=C(CCCC(=O)Nc1ccc(C2=NCCN2)cc1)Nc1ccc(C2=NCCN2)cc1
O=C(NC1CCCCN(Cc2ccc3c(c2)OCCO3)C1)c1cc(-c2ccccc2F)cs1 (stereo not given)
CC(=O)N1CCC(C(=O)Nc2ccc(-c3cccc(-c4nc5ccc(C(F)(F)F)cc5[nH]4)c3)cc2)CC1
O=[N+]([O-])c1ccccc1C=NNc1c2c(nc3ccccc13)CCCC2
CCNc1cc(C(=O)N[C@@H](Cc2ccccc2)[C@H](O)CNCc2cccc(-n3ccnc3)c2)cc(N2CCCC2=O)c1
Cc1cccc2[nH]c(-c3ccc(-c4ccc(CN5CCC(C(N)=O)CC5)cc4)s3)nc12
Cc1cccc2[nH]c(-c3ccc(-c4cccc(C(=O)N5CCCCC5C(C)O)c4)s3)nc12 (stereo not given)
COc1ccc2ncc(F)c([C@H](O)CN3CCC(NCc4cc5c(cn4)OCCO5)CC3)c2c1
C[C@@H]1CN(c2cnn(C/C=C/c3ccc(NC(=O)c4ccc5nonc5c4)cc3)c(=O)c2Cl)C[C@H](C)N1
Cc1cccc2[nH]c(-c3ccc(-c4cccc(CNCc5cccc(N)c5)c4)cc3)nc12
CN(C)CC(=O)Nc1ccc(Nc2nccc(NCC(O)c3ccccc3)n2)cc1 (stereo not given)
S=C(NN=Cc1ccccn1)Nc1ccc(Cl)c(Cl)c1
O=C(n1c(-c2cc3ccccc3n2C(=O)C(F)(F)F)cc2ccccc21)C(F)(F)F
N#Cc1ccc(NC(=O)Nc2ccc3c(c2)CCN(C2CCC2)CC3)cc1
c1csc(-c2ccc3c(c2)CC(NCc2c[nH]c4cnccc24)C3)c1 (stereo not given)
CCOc1ccc(-c2nonc2NC(=O)c2ccc(OC(C)C)cc2)cc1OCC
O=C(Nc1ccc(Cl)cc1)Nc1ccc2nonc2c1
CC(=O)c1ccc(NC(=O)C2c3ccccc3C(=O)N(CC(C)C)C2c2cccs2)cc1 (stereo not given)
CC(C)(C)c1ccc(CN2CCC(CNC(=O)c3cc(-c4cccc(F)c4)cs3)C2)cc1 (stereo not given)
CCCNC(=O)C1CCN(C(c2ccccc2)c2ccc(Cl)c(Cl)c2)CC1 (stereo not given)
Cc1cccc2[nH]c(-c3ccc(-c4ccc(CNCC5CCCO5)cc4)s3)nc12 (stereo not given)
CN1CCN(c2cccc(-c3nnc(-c4ccc(OCC(=O)NCc5ccc(C(F)(F)F)cc5)c([N+](=O)[O-])c4)o3)c2)CC1
COc1ccc(NC(=O)[C@H](CC(C)C)Nc2ccnc(Nc3ccccc3)n2)cc1
CCCCN(C)CC#Cc1ccc(-c2ccc3[nH]c(C)c(Br)c(=O)c3c2)cn1
Clc1ccc(-n2cnc3c(Nc4ccc(Oc5ccccc5)cc4)ncnc32)cc1Cl
CCCCNc1nc(NCCCC)c2c(C)c(Cc3ccccc3)c(NCCCC)nc2n1
O=c1cc(NCCCNCc2cc(C(F)(F)F)ccc2F)[nH]c2ccccc12
COc1ccc(NC(=O)[C@H](Cc2ccccc2)Nc2cc(C)nc(NCCc3ccc(F)cc3)n2)cc1
O=C(NCCN1CCCC1)c1ccc(-c2ccc(-c3nc4ccc(C(F)(F)F)cc4[nH]3)s2)cc1
COc1ccc2sc(CNCCCNc3cc(=O)c4ccccc4[nH]3)c(Cl)c2c1
CCc1cn2c3c(cc(C(=O)N[C@@H](Cc4ccccc4)[C@H](O)CNCc4ccccc4)cc13)N(C)S(=O)(=O)CC2
CS(=O)(=O)N(c1ccc(F)cc1)c1cc(C(=O)N[C@@H](Cc2ccccc2)[C@H](O)CNCc2cccc(C(F)(F)F)c2)cc(N2CCCC2=O)c1
CC(C)(CNCc1ccc(C(F)(F)F)cc1)c1nc(-c2ccc(Cl)c(O)c2)c(-c2ccncc2)[nH]1
